Laboratory results: PubChem BioAssay
Values without a mark were called inactive. How the calls were made is not given here.

The molecules below were run against Pantothenate synthetase (Mycobacterium tuberculosis (strain ATCC 25618 / H37Rv)) (UniProt P9WIL5) (assay: Recombinant Mtb pantothenate synthetase (PanC) inhibitors, coupled enzyme, confirmatory (AID 375;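 further: 0% = full reaction with vehicle and 100% = no enzyme background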)). Conditions: coupled enzyme assay; at 10 µM, active compounds read high.
Chain of Pantothenate synthetase (Mycobacterium tuberculosis (strain ATCC 25618 / H37Rv)) (P9WIL5 whole entry, looked up): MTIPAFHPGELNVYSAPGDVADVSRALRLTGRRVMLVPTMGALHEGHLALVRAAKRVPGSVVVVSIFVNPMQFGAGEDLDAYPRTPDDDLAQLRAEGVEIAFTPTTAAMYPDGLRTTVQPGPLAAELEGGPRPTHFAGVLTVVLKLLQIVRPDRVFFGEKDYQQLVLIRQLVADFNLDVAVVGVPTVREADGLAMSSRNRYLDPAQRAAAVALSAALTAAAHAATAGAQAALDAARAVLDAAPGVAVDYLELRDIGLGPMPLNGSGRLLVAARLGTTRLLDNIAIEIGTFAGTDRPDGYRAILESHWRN

Row | Structure (SMILES) | inhibition
1 | CSC1=N/C(=C\C=C\c2cccs2)C(=O)S1 | 1%
2 | CC1(C)Cc2noc(N)c2C(C)(C)N1OC(=O)c1ccco1 | 0%
3 | CCOCCn1cnc2sc(C(=O)Nc3nc(C)c(C(=O)OCC)s3)c(C)c2c1=O | 13%
4 | Cc1ccc(N(C(C)C(=O)Nc2ccc(S(=O)(=O)N3CCOCC3)cc2)S(C)(=O)=O)cc1 (stereo not given) | 0%
5 | COc1cccc(-c2nc(CS(=O)(=O)CC(=O)N3CCc4ccccc4C3)c(C)o2)c1 | 4%
6 | CN(C)CCCN1c2ccccc2CCc2ccccc21 | 2%
7 | O=C(CSc1nc(N2CCCCC2)nc(N2CCCCC2)n1)Nc1nccs1 | 0%
8 | CN(C)CCSc1nnc2sc3ccccc3n12 | 8%
9 | Cc1cc(NC(=O)Cn2cnc3c2c(=O)n(C)c(=O)n3C)n(-c2ccccc2)n1 | 0%
10 | O=c1[nH]c2ccccc2nc1NCCN1CCOCC1 | 1%
11 | CC1c2nc3ccccc3n2C(CC(=O)NCc2ccccn2)C(=O)N1Cc1ccccc1 (stereo not given) | 0%
12 | CCCCC(O)(C(NC=O)C(=O)OC)C(F)(F)F (stereo not given) | 2%
13 | O=C(CSc1ccc2nnc(-c3ccccc3)n2n1)N1CCN(c2ccccc2)CC1 | 1%
14 | COc1nc(OC)nc(N2CCC(C(=O)NC3CCCCCC3)CC2)n1 | 11%
15 | O=C(Nc1ccc(Cl)cc1)N1CCSCC1 | 1%
16 | CC1CCC2C(C1)c1sc(=O)[nH]c1SC2(C)C (stereo not given) | 2%
17 | COc1ccc(-c2nc(CS(=O)CC(=O)N3CCCC3)c(C)o2)cc1 (stereo not given) | 0%
18 | Cc1ccc(S(=O)(=O)Cn2nnnc2C(C(C)C)N2CCN(C(=O)c3ccco3)CC2)cc1 (stereo not given) | 0%
19 | O=c1c(-c2ccc(Br)cc2)coc2c(CN3CCOCC3)c(O)ccc12 | 0%
20 | CCOc1ccccc1-c1nc(-c2ccc(NC(=O)Cc3ccccc3OC)cc2)no1 | 2%

Row | Structure (SMILES) | inhibition
21 | COC(=O)C(C)Oc1ccc2c3c(c(=O)oc2c1)CCCCC3 (stereo not given) | 2%
22 | CC[C@H]1OC(=O)C[C@@H](O)[C@H](C)[C@@H](O[C@@H]2O[C@H](C)C[C@H](N(C)C)[C@H]2O)[C@@H](CC=O)C[C@@H](C)C(=O)C=C[C@]2(C)O[C@H]2[C@@H]1C | 0%
23 | Cc1nc2scc(-c3cccs3)c2c(=O)n1-n1cccc1 | 4%
24 | O=S(=O)(c1ccc(Br)s1)N1CCN(c2ccccc2)CC1 | 0%
25 | C/C(=C\C(=O)O)CC(=O)O | 0%
26 | CC1(C)CC(=O)C(CC2=C(O)CC(C)(C)CC2=O)=C(O)C1 | 4%
27 | CCOC(=O)CNC(=O)Nc1ccccc1C(=O)OC | 6%
28 | COc1nc(-c2ccc(Cl)cc2)ccc1-c1noc(-c2ccncc2)n1 | 4%
29 | CCCCSc1nc2c(cnn2-c2ccc(Cl)cc2)c(=O)[nH]1 | 0%
30 | CC(C)Cn1c(N)c(C(=O)COC(=O)c2ccc3c(c2)OCCO3)c(=O)n(C)c1=O | 0%
31 | CC(=O)Nc1ccc(S(=O)(=O)NCC(C)NS(=O)(=O)c2ccc(NC(C)=O)cc2)cc1 (stereo not given) | 2%
32 | Cc1cc(=O)[nH]c2c1cnn2Cc1ccccc1 | 1%
33 | O=S(=O)(Cc1ccc(Cl)cc1)Nc1ccc2c(c1)OCO2 | 7%
34 | CCOc1ccc(N(CC(=O)NC2CCCCC2)S(=O)(=O)c2c(C)noc2C)cc1 | 0%
35 | CCc1nnc(NC(=O)COC(=O)CN2C(=O)c3ccccc3C2=O)s1 | 0%
36 | COc1ccccc1N1CCN(C(=O)c2ccc(S(=O)(=O)N3CCCCCC3)cc2)CC1 | 2%
37 | CCOC(=O)Cn1nc(-c2ccc(Cl)cc2)cc1N | 0%
38 | Cc1cc(NC(=O)CSc2nc3ccsc3c(=O)n2NC(=O)c2ccccc2)no1 | 1%
39 | CN1CCN(S(=O)(=O)c2ccc(NC(=O)c3ccc(F)cc3)cc2)CC1 | 0%
40 | CN1CCN(C2=C(Cl)C(=O)N(c3cccc(Cl)c3)C2=O)CC1 | 3%
